Experimental findings from ChEMBL document CHEMBL4296182, “CO-ADD screening of NIH NCI Diversity Set V” are described below.

One assay has as its system Staphylococcus aureus. The assay is described as follows: Antibacterial activity against Staphylococcus aureus MRSA ATCC 43300 (CO-ADD:GP_020); MIC in CAMBH media using NBS plates, by Resazurin F(560/590). The class given is functional. As to conditions: Concentration 20 uM, ASSAY_TEST Inhibition of Bacterial Growth, detection method Resazurin, Fluorescence (ex560/em590), MEDIA CAMHB, plate type 384well, CORNING #3640, time 18 hr. For orientation: Alamar Blue is a resazurin reagent that responds to reducing activity.

The subject of another assay is Acinetobacter baumannii. The assay is described as follows: Antibacterial activity against Acinetobacter baumannii ATCC 19606 (CO-ADD:GN_034); MIC in CAMBH media using NBS plates, by Resazurin F(560/590). The class given is functional. As to conditions: Concentration 20 uM, ASSAY_TEST Inhibition of Bacterial Growth, detection method Resazurin, Fluorescence (ex560/em590), MEDIA CAMHB, plate type 384well, CORNING #3640, time 18 hr.

In a further assay the test system is Escherichia coli. Description: Antibacterial activity against Escherichia coli ATCC 25922 (CO-ADD:GN_001); MIC in CAMBH media using NBS plates, by Resazurin F(560/590). In kind it is functional. As to conditions: Concentration 20 uM, ASSAY_TEST Inhibition of Bacterial Growth, detection method Resazurin, Fluorescence (ex560/em590), MEDIA CAMHB, plate type 384well, CORNING #3640, time 18 hr.

For another assay, the system named is Klebsiella pneumoniae. The conditions noted are these: Concentration 20 uM; ASSAY_TEST Inhibition of Bacterial Growth; detection method Absorption (OD600); MEDIA CAMHB; plate type 384well; NBS; CORNING #3640; time 18 hr.
For the next assay, the system named is Candida albicans. As to conditions: 20 µM.
The test system of a further assay is Cryptococcus neoformans. The conditions noted are these: Concentration 20 uM; ASSAY_TEST Inhibition of Fungal Growth; detection method Resazurin; Absorption (OD600-OD570); plate type 384well; NBS; CORNING #3640.

For part of these data: Entries with a potency or affinity are not part of this list.

One may read the Inhibition as the change of the read-out against control, counted positive when it falls. On to `O=C1/C(=C\c2ccccc2)C2OCC=C3CN4CCC56c7ccccc7N1C5C2C3CC46` (stereo not drawn), for which the Inhibition in the assay on Staphylococcus aureus is 33.46%; in the assay on Acinetobacter baumannii it was -0.22%; in the assay on Escherichia coli, 16.65%; in the assay on Klebsiella pneumoniae, 12.64%; with Candida albicans, -0.43%; in the assay on Cryptococcus neoformans it was -4.36%.

Consider `Cn1cc(C=O)c2nccnc21`, for which the Inhibition in the assay with Staphylococcus aureus is 0.99%; with Acinetobacter baumannii it was -3.72%; in the assay on Escherichia coli, -9.44%; in the assay with Klebsiella pneumoniae it was 3.85%; with Candida albicans, 1.67%; in the assay on Cryptococcus neoformans it was 2.98%.

For `O=C1NC(=O)C(=Cc2ccc3ccccc3c2)C(=O)N1`, the Inhibition was 0.11% in the assay with Staphylococcus aureus; 10.33% with Acinetobacter baumannii; -2.67% in the assay on Escherichia coli; 19.68% in the assay on Klebsiella pneumoniae; 25.6% in the assay with Candida albicans; -7.82% in the assay with Cryptococcus neoformans.

For `Cc1ccc2c(c1)Oc1ccccc1N=C2`, the Inhibition with Staphylococcus aureus was 14.17%; with Acinetobacter baumannii, 5.41%; with Escherichia coli, -0.47%; with Klebsiella pneumoniae, 8.46%; with Candida albicans it was 8.51%; in the assay on Cryptococcus neoformans, -3.65%.

For `O=c1nc(C(F)(F)C(F)(F)C(F)(F)F)[nH]o1`, the Inhibition with Staphylococcus aureus was 8.37%; in the assay with Acinetobacter baumannii, 8.1%; in the assay on Escherichia coli, -1.78%; in the assay with Klebsiella pneumoniae, 12.08%; in the assay with Candida albicans, 3.43%; in the assay on Cryptococcus neoformans, -2.86%.

`C=C1C/C(=C/C)C(=O)O[C@@H]2CCN3CC=C(COC(=O)[C@]1(C)O)[C@H]23` [SENECIPHYLLINE]: the Inhibition in the assay with Staphylococcus aureus is 11.97%; in the assay with Acinetobacter baumannii, -14.61%; in the assay on Escherichia coli, -0.27%; in the assay on Klebsiella pneumoniae, 22.67%; in the assay with Candida albicans, -1.29%; in the assay with Cryptococcus neoformans it was -12.96%.

Turning to `CN1C(=O)CC[C@@]2(C)C1=CC[C@@H]1[C@@H]2CC[C@@]2(C)[C@H]1CC[C@]2(C)O`, the Inhibition in the assay with Staphylococcus aureus is 8.7%; with Acinetobacter baumannii it was -5.24%; in the assay with Escherichia coli, 22.22%; in the assay with Klebsiella pneumoniae it was 11.27%; in the assay with Candida albicans, -0.13%; in the assay on Cryptococcus neoformans it was -18.95%.

As for `COc1ccc2c(c1)C13CCN(C)C(C2)C1CCC1(C3)OCCO1` (stereo not drawn), the Inhibition was -3.64% in the assay with Staphylococcus aureus; 10.92% in the assay with Acinetobacter baumannii; 9.14% in the assay with Escherichia coli; 10.59% in the assay on Klebsiella pneumoniae; 2.14% with Candida albicans; -7.98% in the assay with Cryptococcus neoformans.

For the molecule `c1cnc2c(c1)ccc1ncccc12`, the Inhibition in the assay with Staphylococcus aureus was 9.5%; with Acinetobacter baumannii, -5.64%; in the assay on Escherichia coli, 9.97%; with Klebsiella pneumoniae, 12.45%; in the assay with Candida albicans it was 0.86%; with Cryptococcus neoformans, -4.19%.

For `COc1ccc2c3c1O[C@H]1C[C@@H](O)C=C[C@@]31CCN(C)C2` [GALANTAMINE], the Inhibition in the assay with Staphylococcus aureus is 2.8%; in the assay on Acinetobacter baumannii it was 5.17%; in the assay with Escherichia coli it was -15.55%; in the assay on Klebsiella pneumoniae, 17.41%; in the assay on Candida albicans, 7.99%; with Cryptococcus neoformans, 22.63%.

Regarding `CN(C)C1CCc2[nH]c3c(F)cc(F)cc3c2C1` (stereo not drawn) [FLUCINDOLE], the Inhibition was 8.89% with Staphylococcus aureus; 9.46% with Acinetobacter baumannii; 1.82% in the assay on Escherichia coli; 23.22% in the assay on Klebsiella pneumoniae; 2.28% in the assay with Candida albicans; -13.31% in the assay on Cryptococcus neoformans.

Consider `CC1=CC(O)C(O)C2(C)C1CC1OC(=O)C(O)C3C(C)C(O)C4(O)OCC13C42` (stereo not drawn), for which the Inhibition with Staphylococcus aureus is 9.24%; with Acinetobacter baumannii, 4.24%; in the assay on Escherichia coli it was -0.01%; with Klebsiella pneumoniae it was 12.12%; in the assay with Candida albicans it was -0.21%; with Cryptococcus neoformans, -7.24%.

Consider `O=C1CC(c2ccc(O)cc2)Oc2cc(O)cc(O)c21` (stereo not drawn), for which the Inhibition was 9.17% in the assay with Staphylococcus aureus; 6.14% with Acinetobacter baumannii; -5.6% in the assay on Escherichia coli; 10.18% in the assay on Klebsiella pneumoniae; 4.1% with Candida albicans; -1.84% with Cryptococcus neoformans.

Turning to `CN1C2CCC1[C@@H](COC(=O)c1ccccc1)[C@@H](O)C2` (stereo partly drawn), the Inhibition is 0.35% with Staphylococcus aureus; 15.38% with Acinetobacter baumannii; -10.56% with Escherichia coli; 17.19% with Klebsiella pneumoniae; 4.47% in the assay with Candida albicans; -7.25% in the assay with Cryptococcus neoformans.

Consider `N#CC(C#N)=Cc1ccc(C=C(C#N)C#N)cc1`, for which the Inhibition in the assay on Staphylococcus aureus is -4.05%; with Acinetobacter baumannii, -13.9%; with Escherichia coli, 2.09%; with Klebsiella pneumoniae, 11.67%; in the assay with Candida albicans it was 36.5%; with Cryptococcus neoformans, -3.4%.

For `COc1cc2c(cc1O)CC1c3c(cc(O)c(OC)c3-2)CCN1C` (stereo not drawn), the Inhibition in the assay with Staphylococcus aureus is 8.78%; with Acinetobacter baumannii, -19.02%; in the assay with Escherichia coli it was 10.6%; in the assay on Klebsiella pneumoniae it was 7.6%; in the assay on Candida albicans, -2.23%; with Cryptococcus neoformans it was -8.59%.

With `O=C(CF)N(O)c1ccc(/C=C/c2ccccc2)cc1`, the Inhibition in the assay with Staphylococcus aureus is -10.86%; in the assay with Acinetobacter baumannii, -11.91%; with Escherichia coli, 10.97%; in the assay with Klebsiella pneumoniae, 1.67%; in the assay on Candida albicans, 12.6%; in the assay on Cryptococcus neoformans, -7.92%.

`CSc1nc(=O)c(/N=N/c2ccc([As](=O)(O)O)cc2)c(N)[nH]1`: the Inhibition with Staphylococcus aureus is -2.85%; in the assay on Acinetobacter baumannii, 10.89%; with Escherichia coli, 7.88%; in the assay with Klebsiella pneumoniae, 8.89%; in the assay on Candida albicans, -0.24%; in the assay on Cryptococcus neoformans, -16.43%.

On to `COC(=O)c1nc(-c2ccc3c(n2)C(=O)C(N)=C(OC)C3=O)c(N)c(-c2ccc(OC)c(OC)c2O)c1C`, for which the Inhibition with Staphylococcus aureus was -0.84%; in the assay on Acinetobacter baumannii it was -9.1%; in the assay on Escherichia coli, 8.8%; in the assay on Klebsiella pneumoniae it was 8.38%; with Candida albicans, -0.15%; with Cryptococcus neoformans it was 0.31%.

As for `CNC(=O)Oc1ccc(N(C)C)cc1C(C)C`, the Inhibition in the assay with Staphylococcus aureus is 11.71%; in the assay with Acinetobacter baumannii it was -2.68%; in the assay with Escherichia coli it was 9.69%; in the assay on Klebsiella pneumoniae, 11.23%; in the assay on Candida albicans it was -1.51%; with Cryptococcus neoformans, -12.66%.

With `C/C=C(/C)C(=O)O[C@H]1CCN2CC=C(COC(=O)[C@@](O)([C@H](C)OC)C(C)(C)O)[C@H]12`, the Inhibition in the assay with Staphylococcus aureus was 10.77%; in the assay with Acinetobacter baumannii it was -8.86%; in the assay on Escherichia coli it was 10.49%; in the assay with Klebsiella pneumoniae, 12.46%; in the assay on Candida albicans it was -1.68%; in the assay on Cryptococcus neoformans it was -5.72%.

Regarding `CN1C2c3ccccc3C3C4c5ccccc5C(C31)C(C2[N+](=O)[O-])N4C` (stereo not drawn), the Inhibition is 16.96% with Staphylococcus aureus; 4.34% in the assay on Acinetobacter baumannii; 9.05% in the assay on Escherichia coli; 7.01% in the assay with Klebsiella pneumoniae; 2.24% in the assay with Candida albicans; -16.47% with Cryptococcus neoformans.

Consider `O=C(NCCCN1CC1)Nc1cccc2ccccc12`, for which the Inhibition in the assay with Staphylococcus aureus was -3.04%; in the assay on Acinetobacter baumannii, 12.11%; in the assay on Escherichia coli it was -2.13%; with Klebsiella pneumoniae, 20.16%; in the assay on Candida albicans it was 1.47%; in the assay on Cryptococcus neoformans, 1.2%.
